Measured values taken from PubChem BioAssay AID2284063 (EPA ToxCast).
Records with an inconclusive call do not appear. Activity calls are given as the source filed them. How the source made its calls: active means hit-call score of the fitted dose curve at least 0.9, where 1 is the maximum; inactive means score below 0.9.

Each compound was assayed against human BTK TK Kinase, BTK (gene 695) (UniProt Q06187) (assay: ERF_TW_ENZ_hBTK: Eurofins (ERF) Enzymatic Radiometric [10 uM ATP] LeadHunter Assay for human BTK TK Kinase).
Description: ERF_TW_ENZ_hBTK is a biochemical, single-readout assay that uses extracted gene-proteins in a cell-free assay. Measurements were taken 0.5 hour after chemical dosing in a 96-well plate. See BTK Human TK Kinase Enzymatic Radiometric Assay [10 uM ATP], Panlabs.ERF_TW_ENZ_hBTK is an assay component calculated from the ERF_TW_ENZ_hBTK assay. It is designed to measure enzyme activity using a type of enzyme reporter as detected by scintillation counting with radiometry technology.Data from the assay component ERF_TW_ENZ_hBTK was analyzed at the assay endpoint, ERF_TW_ENZ_hBTK, in the positive analysis fitting direction relative to DMSO as the negative control and baseline of activity. Using a type of enzyme reporter, loss-of-signal activity can be used to understand changes in enzymatic activity as they relate to gene BTK. To generalize the intended target to other relatable targets, this assay endpoint is annotated to the kinase intended target family, where the subfamily is tyrosine kinase (tk).
Human recombinant protein kinase BTK expressed in insect Sf21 cells is used. Test compound and/or vehicle is preincubated with 200 ng/ml enzymedouble dagger in modified HEPES buffer pH 7.4 for 15 minutes at 37C. […] An aliquot is removed and counted to determine the amount of [32P]Poly(Glu:Tyr) formed. […]

human BTK TK Kinase, BTK (gene 695), sequence (Q06187 whole entry, looked up): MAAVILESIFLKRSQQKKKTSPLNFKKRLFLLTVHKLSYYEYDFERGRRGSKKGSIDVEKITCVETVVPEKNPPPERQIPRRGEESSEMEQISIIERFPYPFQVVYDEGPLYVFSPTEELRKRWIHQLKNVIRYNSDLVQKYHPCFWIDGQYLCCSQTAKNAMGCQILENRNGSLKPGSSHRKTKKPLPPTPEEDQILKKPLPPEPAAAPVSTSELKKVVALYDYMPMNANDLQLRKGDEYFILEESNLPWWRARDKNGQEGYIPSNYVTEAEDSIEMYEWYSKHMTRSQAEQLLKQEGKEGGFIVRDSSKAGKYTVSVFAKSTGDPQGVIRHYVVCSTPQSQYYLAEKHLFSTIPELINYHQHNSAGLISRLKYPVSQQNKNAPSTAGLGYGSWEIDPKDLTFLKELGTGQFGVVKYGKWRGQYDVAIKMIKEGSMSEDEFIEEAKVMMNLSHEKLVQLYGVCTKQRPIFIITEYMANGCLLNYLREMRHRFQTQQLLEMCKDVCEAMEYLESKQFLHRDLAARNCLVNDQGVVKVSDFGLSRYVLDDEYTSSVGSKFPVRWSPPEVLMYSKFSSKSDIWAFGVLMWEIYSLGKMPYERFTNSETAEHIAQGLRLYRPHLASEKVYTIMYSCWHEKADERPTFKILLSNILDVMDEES

Structure (SMILES)	AC50
O=C(/C=C/c1ccc(O)cc1)CC(=O)/C=C/c1ccc(O)cc1	6.13 µM (active)
